High-throughput results: PubChem BioAssay, several laboratories
MT1-MMP txn act: MT1-MMP promoter reporter activation – cell-based, luciferase luminescence, primary screen | activation factor at 10 µM | HT1080 MT1-MMP promoter luciferase reporter, overnight; active compounds read high | hit rate 0.16% among 86,000;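 active = activation factor of at least 2 for MT1-MMP transcription at 10 µM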
Measles CPE: compounds protecting cells from measles virus cytopathic effect, primary screen, measles RdRp inhibitor project, single point, MLSMR library, absorbance; Measles virus-infected cells, CPE protection; protection (pct of control), % at 4 µM; hit rate 1.5% among 140,000; AID 841, 2007; in the data active = protection mostly above about 24%, no sharp cut-off; inactive = mostly below about 26%
PostGolgi ctrl: growth inhibition of yeast control strain, primary screen, counter-screen for post-Golgi transport modulator project; efflux-deficient yeast background strain, growth absorbance A615, 16 h; AID 738, 2007; inhibition, % at 10 µM; hit rate 5% among 98,000
PostGolgi yeast: phenotypic screen on post-Golgi transport, primary screen; post-Golgi transport phenotypic cell assay; hit rate 0.9% among 98,000; inhibition, % at 10 µM;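 also: yeast cells grown in 1536-well plates; yeast grown about 18 h at 30C before absorbance read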
* marks the source's active call; other numbers are inactive results. Most compounds without a hit are left out; they make up all but 5.3% or so of the library. Rule as the data show it, unless noted: active = inhibition above about 30%; inactive = the rest.

`Cc1ccc(S(=O)(=O)N=S(CCO)CCO)cc1` gave Measles CPE 6.
For Cc1ccc2nc(-c3ccccn3)cc(C(=O)NC3CCN(C)CC3)c2c1 the results were MT1-MMP txn act 1.2, Measles CPE 67*, PostGolgi ctrl 1 and PostGolgi yeast 20.
For CN(C)/C=C/C(=O)c1nnn(C2CCCCC2)c1NC1CCCCC1 the results were MT1-MMP txn act 1, Measles CPE 2, PostGolgi ctrl 31* and PostGolgi yeast -6.
Screening CCC(=O)Oc1ccc(C(=O)Nc2ccc3c(c2)C(=O)N(C2CCCCC2)C3=O)cc1 returned Measles CPE 21, PostGolgi ctrl 7 and PostGolgi yeast -4.
`Cc1ccc(NC(=O)c2ccc(-n3cccn3)c([N+](=O)[O-])c2)cc1C` gave Measles CPE 1, PostGolgi ctrl 2 and PostGolgi yeast -1.
`COCCNC(=O)c1ccc(N(C)S(=O)(=O)c2ccc(OC)c(OC)c2)cc1` gave MT1-MMP txn act 1, Measles CPE 68*, PostGolgi ctrl 5 and PostGolgi yeast 0.
O=[N+]([O-])c1ccc(N2CCN(CCOc3nonc3-c3ccccc3)CC2)c(Cl)c1 was read as Measles CPE 38*, PostGolgi ctrl 12 and PostGolgi yeast 17.
For O=C(O)C1CCCN1S(=O)(=O)c1ccc(Cl)c(Cl)c1 (configuration not stated) the results were MT1-MMP txn act 1.2, Measles CPE 15, PostGolgi ctrl 19 and PostGolgi yeast 5.
O=C(CC(NC(=O)c1ccccc1Cl)c1ccccc1)NCCc1ccc(Cl)cc1 (configuration not stated) was read as Measles CPE 41*.
For COc1ccc2nc(NC(=O)C3CCCN(S(=O)(=O)c4cccs4)C3)sc2c1 (configuration not stated) the results were MT1-MMP txn act 0.9, Measles CPE 17, PostGolgi ctrl 38* and PostGolgi yeast 24.
For O=S(=O)(Nc1ccc(-c2nc3cccnc3s2)cc1)c1cccs1 the results were MT1-MMP txn act 1.3, Measles CPE 12, PostGolgi ctrl -3 and PostGolgi yeast 4.
For CNC(=O)c1sccc1SCc1c(Cl)cccc1Cl the results were MT1-MMP txn act 0.9, Measles CPE 1, PostGolgi ctrl 46* and PostGolgi yeast -4.
Screening COc1ccc2cc3cc(C(=O)NCCN4CCc5ccccc5C4)oc3nc2c1 returned MT1-MMP txn act 1.2, Measles CPE 4, PostGolgi ctrl 66* and PostGolgi yeast 6.
`OC1CCN(c2c3c(nc4cc(-c5ccc(F)cc5)nn24)CCC3)CC1` gave MT1-MMP txn act 1.1, Measles CPE 17, PostGolgi ctrl 49* and PostGolgi yeast 2.
Screening O=C(Nc1nc(-c2nc3ccccc3s2)cs1)c1ccco1 returned MT1-MMP txn act 1.4, Measles CPE 49*, PostGolgi ctrl 5 and PostGolgi yeast 0.
For O=[N+]([O-])c1cc(S(=O)(=O)C(F)(F)F)ccc1Sc1nc2ccccc2[nH]1 the results were MT1-MMP txn act 1.2, Measles CPE 5, PostGolgi ctrl 70* and PostGolgi yeast 27.
Cc1ccc(N(Cc2ccc(C(=O)NC3CCCCC3)cc2)S(C)(=O)=O)cc1C was read as MT1-MMP txn act 1.3, Measles CPE 103*, PostGolgi ctrl 8 and PostGolgi yeast -4.
For COC(=O)C1=NN(c2ccccc2)C2(S1)SC(C(C)=O)=C(C)N2c1ccccc1 (configuration not stated) the results were MT1-MMP txn act 1.1, Measles CPE 10, PostGolgi ctrl 20 and PostGolgi yeast 9.
COc1ccc(-c2cc(C(=O)N3CCN(C(c4ccccc4)c4ccccc4)CC3)no2)cc1 was read as MT1-MMP txn act 1.2, Measles CPE 7, PostGolgi ctrl 42* and PostGolgi yeast 4.
For O=C(Nc1ccc(Cl)cc1)N1CCC(c2nc(-c3ccccc3Cl)no2)CC1 the results were MT1-MMP txn act 1.1, Measles CPE 6, PostGolgi ctrl 40* and PostGolgi yeast 11.
`c1ccc2c(c1)OCCOCCOCCOCCOc1ccccc1OCCOCCOCCO2` gave Measles CPE 47*.
COc1ccc(CCNC(=O)Cc2cc(OCc3ccccc3)c(OC)cc2[N+](=O)[O-])cc1OC was read as Measles CPE 4, PostGolgi ctrl 16 and PostGolgi yeast -7.
`COc1cc(/C=C/C(=O)NC(C)C)ccc1OCc1ccccc1` gave Measles CPE 88*.
`CCOc1ccccc1NS(=O)(=O)c1ccc2c(c1)n(C)c(=O)c(=O)n2C` gave Measles CPE 9.
`O=S(=O)(Nc1ccc(-n2cccc2)cc1)c1ccc(Cl)cc1Cl` gave Measles CPE 15, PostGolgi ctrl 67* and PostGolgi yeast -4.
For O=C(Oc1c(Cl)cc(Cl)c2ccccc12)N1CCCC1 the results were MT1-MMP txn act 1.2, Measles CPE 21, PostGolgi ctrl 32* and PostGolgi yeast 3.
COc1ccc(-n2cc3c(-c4cccc(Br)c4)nnc(C)c3n2)cc1 was read as Measles CPE 24.
For CCNCCNC(=O)c1c(O)c2ccccc2n(CC)c1=O the results were MT1-MMP txn act 1.4, Measles CPE 11, PostGolgi ctrl 41* and PostGolgi yeast 0.
O=C(COC(=O)C1CC(O)CN1S(=O)(=O)c1ccc(Cl)cc1)c1cccc(Cl)c1 (configuration not stated) was read as Measles CPE 3.
For O=C(Nc1cccnc1)Nc1ccc(Br)cc1Cl the results were MT1-MMP txn act 1.2, Measles CPE 27, PostGolgi ctrl 35* and PostGolgi yeast -10.
Screening CC12COC3(C(N)=O)CC1CCC32C (configuration not stated) returned Measles CPE 24.
Screening Cc1nn(C)c(C)c1CN(C)S(=O)(=O)c1ccc2ccccc2c1 returned MT1-MMP txn act 1.1 and Measles CPE 47*.
O=C(NNc1ccc(C2CCCCC2)cc1)C(O)(c1ccccc1)c1cccs1 (configuration not stated) was read as Measles CPE 13, PostGolgi ctrl 46* and PostGolgi yeast 15.
For O=C(c1ccc([N+](=O)[O-])cc1)N1CCSC1c1ccccc1 (configuration not stated) the results were Measles CPE 24*.
Screening C/C(=N\NC(=O)c1cc(-c2cccc([N+](=O)[O-])c2)n[nH]1)c1ccccc1O returned Measles CPE 11.
For CCCCC1(C)OC(=O)C(=Cc2ccc(N(C)C)cc2)C(=O)O1 (configuration not stated) the results were Measles CPE 14, PostGolgi ctrl 31* and PostGolgi yeast 3.
COc1ccc(NC(=O)OCCn2c([N+](=O)[O-])cnc2C)cc1 was read as Measles CPE 16.
`CCOC(=O)c1[nH]c(C(=O)O)c(CCC(=O)OC)c1C` gave Measles CPE 11, PostGolgi ctrl -1 and PostGolgi yeast 7.
CCOC(=O)CSc1cc(CSc2ccccc2)nc(-c2ccccc2)n1 was read as Measles CPE 9, PostGolgi ctrl 0 and PostGolgi yeast -2.
For CN(C)S(=O)(=O)c1cc(NC(=O)COC(=O)c2ccc3c(c2)OCO3)ccc1Cl the results were Measles CPE 5.
Screening O=C(NN=C1CCCCCCCCCCC1)c1ccccc1F returned Measles CPE 50*.
